Many of the other results were omitted from the sample, so hits are more common in it than they were.
KDM5B inhibitor – KDM5B demethylase inhibition. Q9UGL1. KDM5B demethylase, FDH-coupled NADH fluorescence (FDH is formaldehyde dehydrogenase). Potency, µM (highest dose often 57.7 µM), most hits filed as inhibitors. 2.6% of 220,000 active; active means well fitted inhibition curve with a large enough effect; further: nearly all actives have a fitted effect of over 70% in size
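Measured: NADH fluorescence change, 30 min, RT. System: KDM5BΔAP 200 nM final, H3K4me3 peptide, α-KG, Fe(II), ascorbate, NAD⁺ plus FDH, pH 7.5 HEPES. Compounds: titrated, 10 min pre-incubation with enzyme.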
Of the large screens only hits and unclear results are named; the others gave an inactive call.

COc1ccc(C(=O)N[C@@H]2CN(c3ncccn3)C[C@H]2CN(C)C)c(OC)c1	KDM5B inhibitor 25µM
COc1ccc(-c2ccnc(N[C@H]3CO[C@H]4[C@@H]3OC[C@H]4OC(=O)Nc3ccc(C(C)(C)C)cc3)n2)cc1	KDM5B inhibitor 25µM
O=C(COCC1CCCO1)N1CCc2onc(-c3ccc4c(c3)OCO4)c2C1 (configuration not stated)	KDM5B inhibitor 22.4µM
COC(=O)[C@@H]1Cc2ncn(Cc3ccc(OC)cc3)c2CN1S(=O)(=O)c1cccc(C(F)(F)F)c1	none
N#Cc1c(N2CCN(CC(=O)Nc3ccc(Cl)cc3)CC2)nc(-c2ccco2)c2c1CCC2	none
CC(C)c1noc(-c2cccn3c(CNC(=O)c4cccc(F)c4)nnc23)n1	KDM5B inhibitor 25µM
CC1(C)[C@H](Cc2cc(CN3CCCCC3)on2)C[C@@H]1NC(=O)c1cccc(F)c1	none
CC(C)NC(=O)C[C@@H]1c2nc(NC(=O)c3c(F)cccc3F)sc2C[C@@H]2[C@](C)(CO)[C@H](O)CC[C@]21C	none
O=C1CN(C(=O)COC(=O)COc2ccc(Cl)cc2Br)c2ccccc2N1	none
O=C(c1[nH]ncc1Cl)N1CCOC(Cc2cccc(C(F)(F)F)c2)C1 (configuration not stated)	none
O=C(NCc1cccc(F)c1)c1nc2c(o1)CCN(CCCc1ccccc1)CC2	none
CN(C)C[C@@H]1CN(S(C)(=O)=O)C[C@H]1NC(=O)c1cccc2[nH]ccc12	none
O=C(c1nc(-c2ccc(F)cc2)c2ccccn12)N1CCCC1	none
NS(=O)(=O)c1ccc(N/N=C/c2ccccc2C(F)(F)F)c([N+](=O)[O-])c1	none
CC(C)n1cc(-c2cc(C(=O)N3CCC(C)(C)C3)c3ccc(F)cc3n2)cn1	KDM5B inhibitor 32µM
O=C1CCN(Cc2ccncc2)CCCC(C(=O)N2CCCC2)CCN1 (configuration not stated)	none
Cc1ccc(CNC(=O)N2CCC3(CC2)Nc2ccccc2-n2cccc23)cc1	none
Cc1ccc(OCC(O)CNc2nc(C)nc3c2c(C)nn3C)c(C)c1 (configuration not stated)	none
S=C(Nc1ccccc1Cl)N(Cc1ccccc1)c1ccccc1	none
CCCc1c(C(=O)NCCc2ccccc2)nnn1-c1ccc(C)cc1	none
O=C(NCCN1CCCCC1)c1nc(-c2cccc3[nH]ccc23)no1	none
CN1CCN(c2cc(=O)c3ccnc(NCc4ccccc4)c3o2)CC1	KDM5B inhibitor 40µM
COC(=O)c1ccc(COC(=O)c2ccc3c(c2)NC(=O)CS3)cc1	none
COC(=O)CN1CCN(c2nc3c(c(=O)[nH]c(=O)n3C)n2Cc2ccccc2Cl)CC1	none
CC1CN(CCOc2ccc(C#N)cc2)CCO1 (configuration not stated)	none
O=C1CCN(C(=O)c2ccsc2)CCCC(C(=O)N2CCN(c3ccccn3)CC2)CCN1 (configuration not stated)	KDM5B inhibitor 20µM
C=CCNC(=O)c1ccnc2[nH]ccc12	KDM5B inhibitor 126µM
CCOc1ccc(C(=O)N2CCCC3(C2)NC(=O)N(Cc2ccccc2)C3=O)cc1 (configuration not stated)	none
CCCn1c(=O)n(CC(=O)Nc2ccc(F)cc2F)c(=O)c2c1nc(C)n2CCOC	none
COc1ncccc1-c1cnc2[nH]cc(CC(=O)Nc3nc(C)cs3)c2c1	none
CCN(CC)S(=O)(=O)c1ccc(NC(=O)C(C)N(c2cccc(Cl)c2)S(C)(=O)=O)cc1 (configuration not stated)	none
N#C/C(=C\c1ccco1)C(=O)NC1CCCC1	none
CCc1cc(Nc2ccccc2OC)n2ncnc2n1	none
COC(=O)c1ccc(COC(=O)c2cc(=O)c3cc(C)ccc3o2)cc1	none
CCCOc1c(Cl)cc(C(=O)NCC2CCCO2)cc1OCC (configuration not stated)	none
CC(=O)N1CCN(C(=O)c2cnc(N)nc2-c2ccccc2)CC(O)C1 (configuration not stated)	KDM5B inhibitor 25.1µM
CNC(=O)c1noc(CNC(=O)C(c2cccc(F)c2)N(C)C)n1 (configuration not stated)	none
O=C(Cc1ccc(F)cc1)NCCc1csc2nc(-c3ccc(Cl)cc3)nn12	none
COc1ccc(Nc2cnc3ccc(-c4ccccc4OC)nn23)cc1	none
Cc1ccccc1-c1nc(N2CCOCC2)cc2c1CN(c1ccccc1)C2=O	KDM5B inhibitor 35µM
CCOc1ccc(-c2ccnc(N3CCC(NC(C)=O)CC3)n2)cc1C(=O)O	KDM5B inhibitor 32µM
C=CCc1c(C)nc(Nc2nc(C)c3cc(CC)ccc3n2)[nH]c1=O	none
O=C(NCc1cccs1)c1nc(-c2cccc(C(F)(F)F)c2)c2cnccn12	KDM5B inhibitor 16µM
COc1ccc(-c2nnc3ccc(N4CCCC4)nn23)nc1	none
COC(=O)CC(N)c1ccc(C)cc1C (configuration not stated)	none
O=C(Nc1ccccc1)c1cccnc1NCc1ccccc1	none
O=C(CC(c1ccccc1)S(=O)(=O)c1ccccc1)c1ccc(F)cc1 (configuration not stated)	none
CCCCc1ccc(NC(=O)C23CC4CC(CC(C4)C2)C3)cc1	none
O=C(NCc1ccncc1)c1nc2c(o1)CCN(Cc1ccccc1F)CC2	none
Cc1ccc2occ(CC(=O)Nc3sc4c(c3C(=O)NCc3ccco3)CCCC4)c2c1	none
Cc1ccccc1C(=O)NC1CCCN(c2nc3ncccc3o2)C1 (configuration not stated)	none
COc1cccc(NC(=O)C(C#N)C(=O)Cc2ccccc2C)c1 (configuration not stated)	none
COc1cccc(C(=O)OCc2nc(-c3ccc(OC(F)(F)F)cc3)no2)c1	none
CCCNC(=O)Nc1cccc(C(=O)NC)c1C	none
CC(=O)Nc1cccc(-c2cc(-c3c(C)noc3C)cc3c2C(=O)N(C)C3)c1	none
CCOc1ccc(C2Cn3nnc(-c4nc(-c5ccncc5)no4)c3CO2)cc1 (configuration not stated)	none
COc1ccc(-c2cn3c(n2)sc2cc(C(=O)NCc4cccc(F)c4)ccc23)cc1	none
O=C(N[C@H]1CCN2C(=O)c3cc(-c4cccc(C(F)(F)F)c4)ccc3NC(=O)[C@@H]2C1)c1cnccn1	none
COc1ccc(NC(=O)c2cc3c(=O)[nH]c(C)cn3n2)cc1OC	none
COc1cc(CNC(=O)c2c(C)noc2-c2cc(OC)c(OC)c(OC)c2)cc(OC)c1	KDM5B inhibitor 28.2µM
Cc1ccc(C(=O)COC(=O)C2CC(=O)N(c3nc(-c4cccc(Cl)c4)c(C)s3)C2)cc1 (configuration not stated)	none
CC1CCN(C(=O)c2ccccc2OCC2CCCN(C3CCCC3)C2)CC1 (configuration not stated)	none
O=C(Nc1cccc(S(=O)(=O)Nc2ccccc2F)c1)c1cncn1-c1ccc(F)cc1	none
Cc1[nH]c2ccccc2c1C(=O)C(=O)Nc1ccc(C(C)C)cc1	none
Cn1c(=O)c2nc(SCC(=O)N3CCOCC3)n(C)c2n(C)c1=O	none
CC(=O)NCC(=O)N1Cc2ccccc2CC2(CCCCN2CC2CCNC2)C1 (configuration not stated)	KDM5B inhibitor 2.82µM
COc1ccccc1C(=O)NCc1nnc2n1C(C(=O)O)CC2 (configuration not stated)	none
COc1nc2ccccc2cc1-c1noc(-c2cccs2)n1	none
CN(C)CCN1C(=O)C(O)=C(C(=O)c2cc3ccccc3o2)C1c1ccc(OCc2ccccc2)cc1 (configuration not stated)	none
Cc1ccc(C(=O)NCC(C)C)cc1	none
O=C(Cc1ccc(F)cc1)NCCn1ccn2nc(-c3ccc(F)cc3)cc2c1=O	none
Oc1c(C(c2cccs2)N2CCCC2)sc2nc(-c3ccco3)nn12 (configuration not stated)	none
COc1ccc(C(=O)N2C[C@@H]3OCC(=O)N(CC4CCCCC4)[C@@H]3C2)cc1	none
Cc1ocnc1C(=O)NC1CC(=O)N(CCc2ccc(F)cc2)C1 (configuration not stated)	none
CC(=O)N1CCN(c2ncccc2-c2cc(-c3ccccc3)nc3c(C)noc23)CC1	KDM5B inhibitor 35µM
COCC1(CNC(=O)c2nc3ccccc3[nH]2)C[C@@H](O)[C@@H](O)C1 (some centres not stated)	KDM5B inhibitor 35.5µM
Cc1ccc2nc(C(=O)O)[nH]c2c1	none
O=C(NC1CC1)c1ccc2c(c1)CCCC2	none
C=CCOc1ccc(C(=O)Nc2ccccc2C(C)C)cc1	none
COc1ccc(-c2cc3c(=O)n(CCNC(=O)c4cccc(N(C)C)c4)ccn3n2)cc1	KDM5B inhibitor 35.5µM
O=C(O)/C=C\C(=O)NC(Cc1ccccc1)C(=O)O (configuration not stated)	none
O=C(Nc1cccc(C(=O)N2CCN(c3ccccc3)CC2)c1)C1=CSCCO1	none
O=C(c1cccc2[nH]ccc12)N1C[C@@H](CO)[C@H](c2nc(C3CC3)no2)C1	KDM5B inhibitor 22.4µM
